Consider 27 compounds from PubChem BioAssay AID1645850 (National Center for Advancing Translational Sciences (NCATS), 2021).

SMILES strings stand for the structures. Records with an inconclusive call do not appear. A number with no mark means an inactive call. The call rests on the fitted dose curve; in most records, active means well fitted curve in the direction sought with a large enough effect in the repeat runs; inconclusive means weak or mixed curves, or another doubt; inactive means no such curve, though single readings can be large or run the other way.

A short description of this assay: Comparison of Janus kinase inhibitors to block the type I interferon pathway in human skeletal muscle cells: CTG Counterscreen. Conditions: human skeletal muscle cells viability, CellTiter-Glo ATP luminescence; series mostly up to 45.9 µM; activity change, negative = cytotoxicity: at the top concentration. An excerpt:
Assay Submitter (PI): Travis B. Kinder Ph.D.
National Center for Advancing Translational Sciences (NCATS)
The family of Janus kinases (JAK1, JAK2, JAK3, TYK2) mediate signal transduction from cytokine receptors through phosphorylation and activation of intracellular signaling pathways and transcription factors. Small molecule antagonists of JAKs (jakinibs) have been developed with varying selectivity for the use in malignancies and immune regulation. […] We have assayed a library of 48 jakinibs for their ability to inhibit the JAK1/TYK2-dependent type I interferon (IFN) - major histocompatibility complex (MHC) class I pathway in human skeletal muscle cells genome-engineered to fuse a pro-luminescent HiBiT peptide to endogenous MHC class I.
The assay utilized CRISPR/Cas9 genome-engineered immortalized human myoblasts, C25cl48, where a pro-luminescent reporter HiBit was fused to the C-terminus of endogenous MHC class I allele HLA-B*08:01 (HLA-B HiBit myoblasts) (Kinder et al., 2020). HiBit is an 11 amino acid fragment of NanoLuc luminescent reporter (Promega Corporation), and when complexed to the larger LgBit fragment, the reconstituted enzyme produces light in the presence of furimazine substrate. Briefly, HLA-B HiBit myoblasts were plated into 1536-well plates, treated with 4.0 ng/ml human IFN-beta and 48 jakinibs in an 11-point, 1:3 titration with a high final concentration of 46 uM. After 24 hrs of treatment, cells were assayed by CellTiter-Glo Luminescent Cell Viability Assay (Promega) and luminescence measured by a ViewLux 1430 Ultra HTS (Perkin Elmer).
1. Kinder TB, Dranchak PK, Inglese J. High-Throughput Screening to Identify Inhibitors of the Type I Interferon-Major Histocompatibility Complex Class I Pathway in Skeletal Muscle. ACS Chem Biol. 2020 Jul 17;15(7):1974-1986. doi: 10.1021/acschembio.0c00343
PROTOCOL TABLE (as described by Inglese et al., 2007)
SEQUENCE No. (e.g., 1, 2, 3, etc.); PARAMETER (e.g., Cells, Incubation, Reagent, etc.); VALUE; DESCRIPTION
1a; Cells; 5 uL; Seed 250 cells/well with a Multidrop Combi (Thermo Scientific) into two Greiner 1536 well white/solid bottom, high base, TC plates (789173-F) in 5 ul/well of growth medium (GM) without dexamethasone into columns 1+2
1b; Cells; 5 uL; Seed 250 cells/well with a Multidrop Combi (Thermo Scientific) into two Greiner 1536 well white/solid bottom, high base, TC plates (789173-F) in 5 ul/well of GM without dexamethasone + 4 ng/ml IFN-beta into columns 3 - 48. Add metal lids with gas-exchange holes.
2; Incubate; 30 min; Incubate at 37C, 5% CO2, 95% RH
3; Compounds; 23 nl; Transfer DMSO control and library compounds in DMSO with Pin Tool (Wako)
4; Incubate; 24 hrs; Incubate at 37C, 5% CO2, 95% RH
5; Dispense; 2.5 ul; Add CellTiter Glo lytic reagent with a BioRAPTR FRD (Beckman Coulter)
6; Incubate; 10 min; Incubate in the dark at ambient temperature for lysis
7; Detector; 5 sec; Measure luminescence with ViewLux 1430 Ultra HTS (Perkin Elmer). Settings: Exposure = 2 sec, Gain = High, Speed = Slow, Binning = 2X
NOTES (numbers refer to sequence above)
1; HLA-B HiBit myoblasts cultured in GM - 4:1 ratio DMEM Glutamax (Thermo Fisher, 10566) : M199 (Thermo Fisher, 11150), 10% FBS (Hyclone Standard), 1% Pen/Strep, 50 ug/ml fetuin, 10 ng/ml hEGF, 1 ng/ml bhFGF, 10 ug/ml insulin, 0.4 ug/ml dexamethasone (supplements from Promocell, C-39360). […] Recombinant human IFN-beta (Peprotech, 300-02BC) was reconstituted in water, diluted in GM, and aliquots stored at -80C until day of use.
3; Control plate contained DMSO in columns 1 and 4, digitonin (Sigma, D141) cytotoxicity control in DMSO at 20 mM in column 2, and ruxolitinib (Selleckchem, S1378) inhibitor control in DMSO 16-point, 1:2 titration, high concentration = 17 mM in column 3. Digitonin and ruxolitinib stocks were reconstituted at 20 and 50 mM in DMSO and aliquots stored at -20C. […]
Background: Counterscreens check selectivity or assay interference.
On to `CC(C)(O)C(=O)N1CCN(c2ccc(C(F)(F)F)c(C3=C(c4c[nH]c5ccccc45)C(=O)NC3=O)c2)CC1`, for which the “activity change, negative = cytotoxicity” value is -7.18%.

`CC[C@@](C)(Nc1ccnc(-c2c[nH]c3ncccc23)n1)C(=O)NCC(F)(F)F`: the “activity change, negative = cytotoxicity” value is 5.31%.

As for `Cn1cc(Nc2nccc(N3C[C@H]4CC[C@@H](C3)N4C(=O)[C@@H]3CC3(F)F)n2)cn1`, the “activity change, negative = cytotoxicity” value is -24.6%.

Consider `CCS(=O)(=O)N1CC(CC#N)(n2cc(-c3ncnc4[nH]ccc34)cn2)C1`, for which the “activity change, negative = cytotoxicity” value was 1.82%.

On to `O=C(Nc1ccnc(NC(=O)C2CC2)c1)c1c(Cl)cccc1Cl`, for which the “activity change, negative = cytotoxicity” value was 8.25%.

For `Cc1oncc1C(=O)Nc1ccc(C(F)(F)F)cc1`, the “activity change, negative = cytotoxicity” value is -6.1%.

Turning to `CC[C@@H]1CN(C(=O)NCC(F)(F)F)C[C@@H]1c1cnc2cnc3[nH]ccc3n12`, the “activity change, negative = cytotoxicity” value was -28.6%.

Take `CNS(=O)(=O)CC1CCC(N(C)c2ncnc3[nH]ccc23)CC1` (configuration not stated): the “activity change, negative = cytotoxicity” value was 15%.

In the case of `[2H]C([2H])([2H])NC(=O)c1nnc(NC(=O)C2CC2)cc1Nc1cccc(-c2ncn(C)n2)c1OC`, the “activity change, negative = cytotoxicity” value is -10.7%.

For `CCn1c(C(=O)N(C2CC2)C2CC2)cc2c3c(ncn3C)c(Nc3cc(C)n(C)n3)nc21`, the “activity change, negative = cytotoxicity” value was -17.3%.

As for `CC(C)(C)NS(=O)(=O)c1ccc(-c2ccc3[nH]nc(N)c3c2)cc1`, the “activity change, negative = cytotoxicity” value is 15.9%.

`N#CC[C@H](C1CCCC1)n1cc(-c2ncnc3[nH]ccc23)cn1`: the “activity change, negative = cytotoxicity” value is 8.46%.

Turning to `N#CCNC(=O)c1ccc(-c2ccnc(Nc3ccc(N4CCOCC4)cc3)n2)cc1`, the “activity change, negative = cytotoxicity” value was -19.9%.

Take `N#C/C(=C\c1ccc(O)c(O)c1)C(=O)NCc1ccccc1`: the “activity change, negative = cytotoxicity” value is 1.73%.

Consider `CC(C)(C)c1nc2c3cc[nH]c(=O)c3c3cc(F)ccc3c2[nH]1`, for which the “activity change, negative = cytotoxicity” value is -11.6%.

On to `NC(=O)c1cnc2[nH]ccc2c1NC1C2CC3C[C@H]1CC(O)(C3)C2` (some centres not stated), for which the “activity change, negative = cytotoxicity” value is 1.18%.

On to `CN(C)c1ccc(Nc2nc(N)n(C(=O)c3c(F)cccc3F)n2)cc1`, for which the “activity change, negative = cytotoxicity” value is -10.4%.

Consider `Cc1cc(Nc2cc(CN3CCOCC3)c3nc(C)c(Cc4ccc(Cl)cc4F)n3n2)n[nH]1`, for which the “activity change, negative = cytotoxicity” value was -19%.

Consider `CCS(=O)(=O)N1CCN(c2ccc(Nc3ncc(C(N)=O)c(NC4CC4)n3)cc2)CC1`, for which the “activity change, negative = cytotoxicity” value is 1.99%.

On to `COc1cc2ncnc(Nc3ccc(O)cc3)c2cc1OC`, for which the “activity change, negative = cytotoxicity” value was -2.03%.

For `CCCS(=O)(=O)NC1CC(N(C)c2ncnc3[nH]ccc23)C1` (configuration not stated), the “activity change, negative = cytotoxicity” value is 5.82%.

Consider `CN1CCN(c2cccc(Nc3nc4c(-c5ccc(S(C)(=O)=O)cc5)cccn4n3)c2)CC1`, for which the “activity change, negative = cytotoxicity” value is -4.5%.

Regarding `CC(C)(C)NC(=O)Nc1cccc(Nc2ncc(F)c(NC(C)(C)CO)n2)c1`, the “activity change, negative = cytotoxicity” value was 6.2%.

As for `CC1(C)CN(C(=O)c2ccc(-c3cccc4nc(NC(=O)C5CC5)nn34)cc2)C1`, the “activity change, negative = cytotoxicity” value was 7.08%.

As for `C[C@@H]1CCN(C(=O)CC#N)C[C@@H]1N(C)c1ncnc2[nH]ccc12`, the “activity change, negative = cytotoxicity” value is 3.19%.

As to `O=C(Nc1ccc(-c2ccnc(Nc3ccc(N4CCOCC4)cc3)n2)cc1)[C@@H]1CCCN1`, the “activity change, negative = cytotoxicity” value is 12.2%.

`C=CC(=O)Nc1ccc(F)c(-c2ncnc3[nH]cc(C(=O)OCC)c23)c1`: the “activity change, negative = cytotoxicity” value is 3.28%.
